These results are taken from the supplement of paper PMC13094657.

± gives the standard deviation of the averaged measurements.
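Further: viability of the cells left after supernatant collection, read with Deep Blue dye added for 4 h, as absorbance at 570 nm minus 600 nm.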

The test system of the assay is MDA-MB-231. Put plainly: cell viability relative to vehicle unstimulated control (fraction); higher = more viable cells. The note with it: pre-treatment time: 18 h then 24 h IFNg/TNF.
On to `CC(C)=CCC[C@](C)(O[C@@H]1O[C@H](CO)[C@@H](O)[C@H](O)[C@H]1O)[C@H]1CC[C@]2(C)[C@@H]1[C@H](O)C[C@@H]1[C@@]3(C)CC[C@H](O)C(C)(C)[C@@H]3[C@@H](O[C@@H]3O[C@H](CO)[C@@H](O)[C@H](O)[C@H]3O[C@@H]3OC[C@@H](O)[C@H](O)[C@H]3O)C[C@]12C` [Notoginsenoside R1] (compound dose: 10 uM), for which the cell viability turned out to be 0.909 ± 0.066.
Turning to `C=C1CC[C@@H]2[C@](C)(CO)[C@H](O)CC[C@@]2(C)[C@H]1C/C=C1\C=COC1=O` [Dehydroandrographolide] (compound dose: 10 uM), the cell viability is 0.984 ± 0.032.
Then `C=C1[C@H](OC(C)=O)[C@@H](O)[C@@H](OC(=O)c2cccnc2)C(C)(C)/C=C/[C@H](C)[C@H](OC(C)=O)[C@@]2(O)C[C@@](C)(OC(C)=O)[C@H](OC(=O)c3ccccc3)[C@@H]2[C@H]1OC(C)=O` [Jatrophane 5] (compound dose: 10 uM), with 1.12 ± 0.027; and `CC(C)C1=CC(=O)C(C)(C2C(O)CC3(C)C4CC=C5C(CCC(OC6OC(CO)C(O)C(O)C6OC6OC(C)C(O)C(O)C6O)C5(C)C)C4(C)C(=O)CC23C)O1` (stereo not given) [Picfeltarraenin IB] (compound dose: 10 uM), with 1.02 ± 0.067; and `C=C[C@@]1(C)CC(=O)[C@]2(O)[C@@]3(C)[C@@H](O)CCC(C)(C)[C@@H]3[C@H](O)[C@H](OC(C)=O)[C@@]2(C)O1` [Forskolin] (compound dose: 10 uM), with 0.785 ± 0.079.
Then `C=C1C[C@]23C[C@@]1(O)CC[C@H]2[C@@]12C=C[C@H](O)[C@@](C)(C(=O)O1)[C@H]2[C@@H]3C(=O)O` [Gibberellic acid] (compound dose: 10 uM), with 0.951 ± 0.013; and `CC(=O)O[C@@H]1CC[C@@]2(C)[C@@H](CC[C@]3(C)[C@@H]2C(=O)C=C2[C@@H]4[C@@H](C)[C@H](C)CC[C@]4(C)CC[C@]23C)[C@@]1(C)C(=O)O` (compound dose: 10 uM), with 1.03 ± 0.031; and `C[C@H](C[C@H](O)[C@H]1OC1(C)C)C1=C2C[C@H](O)[C@H]3[C@@]4(C)CCC(=O)C(C)(C)[C@@H]4CC[C@]3(C)[C@@]2(C)CC1` [Alisol B] (compound dose: 10 uM), with 0.865 ± 0.13.
For `C=C1CC[C@H]2C(=C)CC[C@H]3C(=C)C(=O)O[C@@H]3[C@@H]12` [Dehydrocostus Lactone] (compound dose: 10 uM) the value was 0.933 ± 0.08; for `CC(C)=CCC[C@@](C)(O)[C@H]1CC[C@]2(C)[C@@H]1[C@H](O)C[C@@H]1[C@@]3(C)CC[C@H](O[C@@H]4O[C@H](CO)[C@@H](O)[C@H](O)[C@H]4O[C@@H]4O[C@H](CO)[C@@H](O)[C@H](O)[C@H]4O[C@@H]4OC[C@@H](O)[C@H](O)[C@H]4O)C(C)(C)[C@@H]3CC[C@]12C` [Notoginsenoside Ft1] (compound dose: 2 uM), 0.899 ± 0.026.
Take `C[C@H]1O[C@@H](Oc2c(-c3cc(O)c(O)c(O)c3)oc3cc(O)cc(O)c3c2=O)[C@@H](O)[C@@H](O)[C@@H]1O` [Myricitrin] (compound dose: 10 uM): the cell viability was found to be 0.988 ± 0.021.
`CC1(C)CC[C@]2(C(=O)O[C@@H]3O[C@H](CO)[C@@H](O)[C@H](O)[C@H]3O)CC[C@]3(C)C(=CC[C@@H]4[C@@]5(C)CC[C@H](O[C@@H]6O[C@H](C(=O)O)[C@@H](O)[C@H](O)[C@H]6O[C@@H]6O[C@H](CO)[C@@H](O)[C@H](O)[C@H]6O)C(C)(C)[C@@H]5CC[C@]43C)[C@@H]2C1` [Ginsenoside Ro] (compound dose: 10 uM): the cell viability amounted to 0.928 ± 0.091.
Regarding `CC1(C)CCC2(CO)C(=C3C=CC4C5(C)CCC(OC6OC(COC7OC(CO)C(O)C(O)C7O)C(OC7OC(CO)C(O)C(O)C7O)C(O)C6O)CC5C(C)(CO)CC4(C)C3(C)CC2O)C1` (stereo not given) [Clinodiside A] (compound dose: 10 uM), the cell viability was found to be 0.918 ± 0.029.
Turning to `C[C@@H]1O[C@@H](OC[C@H]2O[C@@H](Oc3c(-c4ccc(O)cc4)oc4cc(O)cc(O)c4c3=O)[C@H](O)[C@@H](O)[C@@H]2O)[C@H](O)[C@H](O)[C@H]1O` [Kaempferol 3-rutinoside] (compound dose: 10 uM), the cell viability was determined as 1.1 ± 0.14.
For `C=C[C@]1(C)CC[C@@H](C(=C)C)C[C@H]1C(=C)C` [β-Elemene] (compound dose: 10 uM) the value was 0.939 ± 0.071.
